Measurements from PubChem BioAssay AID488854 (National Center for Advancing Translational Sciences (NCATS), 2010).
Where “and” joins values, the source holds several entries; their conditions need not be identical. Equal entries are not always repeated. Results filed as inconclusive are left out. Calls of active or inactive are those of the source. Calls come from the whole dose curve; as a rule, active = well fitted activation curve with a large enough effect; inconclusive = small, poorly fitted or top-dose-only effect; inactive = no such curve, though single readings can be large or run the other way.

The compounds below were run against Lysosomal acid glucosylceramidase (Homo sapiens) (UniProt P04062) (assay: qHTS Assay for Inhibitors and Activators of N370S glucocerebrosidase as a Potential Chaperone Treatment of Gaucher Disease: Confirmation for Probe SAR). Settings: N370S GC spleen homogenate, 4MU-glucoside fluorescence; series mostly up to 57.5 µM.
Excerpt: NIH Chemical Genomics Center [NCGC] NIH Molecular Libraries Probe Production Centers Network [MLPCN] MLPCN Grant: MH086442-01 Assay Submitter (PI): Wei Zheng Glucocerebrosidase (GC) catalyzes the hydrolysis of beta-glucocerebroside to glucose and ceramide in lysosomes. Mutations in the glucocerebrosidase gene result in Gaucher disease, an autosomal recessive lysosomal storage disorder. Many of the mutations encountered in patients with Gaucher disease are missense alterations that may cause misfolding, decreased stability and/or mistrafficking of this lysosomal protein. […] These inhibitors include iminosugar analogs and three non-iminosugar inhibitors identified from a previous HTS of 62,000 compounds with the wild type recombinant enzyme. However, the enhancement of enzyme activity by the chaperone action of an enzyme inhibitor must be balanced against the direct inhibition of the enzyme. An enzyme activator could also function as a chaperone by binding to the enzyme and helping to correct its misfolding and mistrafficking. While activators for GC have not yet been identified, they may have better therapeutic potential than inhibitors. Therefore the discovery and development of chemical activators may provide a new strategy for the chaperone therapy. We have optimized a new assay using N370S mutant GC derived from the spleen of a Gaucher patient. […] In addition, the MLPCN compound library has expanded, which increases the chance of finding new and better probes.
NCGC Assay Protocol Summary: This is a fluorogenic enzyme assay with 4-methylumbelliferyl-beta-D-glucopyranoside as the substrate and N370S glucocerebrosidase from human spleen homogenate as the enzyme preparation. Upon the hydrolysis of this fluorogenic substrate, the resulting product, […] which can be detected by a standard fluorescence plate reader. Data were normalized to the controls for basal activity (without enzyme) and 100% activity (with enzyme). The AC50 values were determined from concentration-response data modeled with the standard Hill equation. Assay buffer: 50 mM citric acid (titrated with potassium phosphate to pH 5.0), 100 mM potassium chloride, 10 mM sodium chloride, 1 mM magnesium chloride, 0.01% Tween-20. 1536-well assay protocol: (1) Add 2 ul/well of spleen homogenate (27 ug final) (2) Add 23 nL compounds in DMSO solution. The final titration was 0.5 nM to 58 uM. (3) Add 2 ul of substrate (1 mM final) (4) Incubate at 37C for 40 min. (5) Add 2 ul stop solution (1M NaOH and 1M Glycine mixture, pH 10) (6) Detect the assay plate in a ViewLux plate reader (PerkinElmer) with Ex=365 nm and Em=440nm. Keywords: Glucocerebrosidase, beta-glucosidase, Gaucher Disease, pharmacological chaperone, chaperone therapy, high throughput screening, glucocerebrosidase inhibitor, MLSMR, MLSCN, NIH Roadmap, qHTS and NCGC

Lysosomal acid glucosylceramidase (Homo sapiens), sequence (P04062 whole entry N409S): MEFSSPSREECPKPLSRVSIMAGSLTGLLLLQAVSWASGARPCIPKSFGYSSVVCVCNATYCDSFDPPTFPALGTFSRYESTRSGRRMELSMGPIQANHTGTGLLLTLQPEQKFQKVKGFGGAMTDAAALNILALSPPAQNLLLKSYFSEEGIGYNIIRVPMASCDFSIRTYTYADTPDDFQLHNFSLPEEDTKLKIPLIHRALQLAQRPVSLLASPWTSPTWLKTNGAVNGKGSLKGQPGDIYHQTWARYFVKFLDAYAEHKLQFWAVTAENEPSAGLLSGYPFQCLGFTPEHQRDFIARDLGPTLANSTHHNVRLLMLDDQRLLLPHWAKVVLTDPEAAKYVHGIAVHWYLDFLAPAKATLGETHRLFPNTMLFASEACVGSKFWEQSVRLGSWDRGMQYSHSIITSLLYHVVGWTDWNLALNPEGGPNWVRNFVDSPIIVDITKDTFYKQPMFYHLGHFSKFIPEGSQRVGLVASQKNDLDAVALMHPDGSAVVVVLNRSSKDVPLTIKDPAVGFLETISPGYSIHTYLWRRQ

SMILES | Potency
Cc1cc(C)n2ncc(C(=O)N3CCCC3)c2n1 | inactive
Cc1cc(C)n2ncc(C(=O)NC3CCC(C(C)(C)C)CC3)c2n1 (configuration not stated) | 8.19 µM (active) and 1.63 µM (active)
COc1ccc(NC(=O)c2cnn3c(C)cc(C)nc23)cc1 | 6.51 µM (active)
C=C1C=C(C(F)F)n2ncc(C(=O)Nc3ccc(C(C)CC)cc3)c2N1 (configuration not stated) | 2.51 µM (active)
CCc1ccc(NC(=O)c2cnn3c(C)cc(-c4ccccc4)nc23)cc1 | 13 µM (active)
CCCCN(CCCNC(=S)NCCCc1cnc[nH]1)c1ccc(Br)cn1 | inactive
CNC(=O)c1cnn2c(C)cc(C)nc12 | inactive
